# An excerpt weighted towards active compounds, which were near 28% of everything screened.
# CYP2C9 activ: human CYP2C9 activators, primary screen, biochemical, luminescence; Cytochrome P450 2C9 (Homo sapiens), P11712; recombinant CYP2C9, luciferin-H conversion; stronger effect = higher value; factor 1 = untreated enzyme, 0 = blocked; activation factor at 5 µM; actives 1.4% (n = 96,000);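 active = activation factor of 2 or more for CYP2C9 at a 5 µM dose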;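 also: 0 = sulfaphenazole-blocked wells and 1 = vehicle-only wells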
# CYP2C9 inh: blockers of cytochrome P450 2C9 activity – biochemical, luminescence, ADME assay, primary screen; P11712; CYP2C9 Supersomes, luciferin-H conversion; inhibition, % at 5 µM; actives 20% (n = 96,000);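 active = blocking of liver enzyme CYP2C9 beyond about 50% at 5 µM, limit read from the data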
# Plk1 PBD FP: Plk1 polo box domain binding inhibitors, primary screen, biochemical, fluorescence polarization. Serine/threonine-protein kinase PLK1 (Homo sapiens), P53350. Plk1 PBD phosphopeptide binding. inhibition, %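 (tested at about 20 µM)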. actives 0.13% (n = 97,000); in the data active = inhibition above about 34%, passing the limit was not always enough
# CYP2C19 act: human CYP2C19 activators, primary screen, biochemical, luminescence; recombinant CYP2C19, luciferin-H EGE luminescence; stronger effect = higher value; 0 = fully inhibited enzyme, 1 = untreated enzyme; 96,000 tested, under 10 active; activation factor at 5 µM; Cytochrome P450 2C19 (Homo sapiens), P33261;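 active = activation factor of at least 2 at 5 µM in the primary screen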;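 also: 0 = wells with 2.5 mM tranylcypromine and 1 = vehicle-only wells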
# Target sequence (P33261 whole entry, looked up): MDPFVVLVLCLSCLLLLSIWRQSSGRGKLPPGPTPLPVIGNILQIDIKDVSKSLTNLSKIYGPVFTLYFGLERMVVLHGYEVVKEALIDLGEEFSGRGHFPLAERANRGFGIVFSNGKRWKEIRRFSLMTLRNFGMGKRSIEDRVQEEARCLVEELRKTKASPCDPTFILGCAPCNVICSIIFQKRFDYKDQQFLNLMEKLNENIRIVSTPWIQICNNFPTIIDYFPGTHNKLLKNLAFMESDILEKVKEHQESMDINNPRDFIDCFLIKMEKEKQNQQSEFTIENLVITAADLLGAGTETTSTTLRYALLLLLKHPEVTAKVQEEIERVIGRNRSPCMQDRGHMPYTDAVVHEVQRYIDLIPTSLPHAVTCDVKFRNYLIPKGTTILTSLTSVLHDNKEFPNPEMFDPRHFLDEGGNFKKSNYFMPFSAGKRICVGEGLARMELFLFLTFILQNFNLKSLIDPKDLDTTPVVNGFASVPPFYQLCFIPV
# PLK1 inh: human PLK1 kinase inhibitors, primary screen, biochemical, TR-FRET; Serine/threonine-protein kinase PLK1 (Homo sapiens), P53350; recombinant PLK1 kinase, TR-FRET peptide phosphorylation; inhibition, % at 10 µM; actives 0.53% (n = 97,000); AID 619, 2007;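 active = inhibition of 50% or more in the single-concentration screen; inactive = inhibition below 50%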;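 also: 0% = DMSO max control and 100% = H-89 dihydrochloride min control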
# CYP2C19 inh: blockers of cytochrome P450 2C19 activity – biochemical, luminescence, ADME assay, primary screen | P33261 | CYP2C19 Supersomes, luciferin-H EGE luminescence, 30 min | inhibition, % at 5 µM | actives 21% (n = 96,000);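 active = CYP2C19 inhibition above a set limit at 5 µM in the primary screen, cut at about 50% in these data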;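 also: plate controls were negative control wells for no effect and 2.5 mM tranylcypromine positive control for full effect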
# * = called active by the depositor; . = no result given.
SMILES,CYP2C9 activ,CYP2C9 inh,Plk1 PBD FP,CYP2C19 act,PLK1 inh,CYP2C19 inh
CCC(=O)Nc1ccc(S(=O)(=O)Nc2ncccn2)cc1,0.9,9,15,1,-5,4
Cc1c(Br)cc(C(=O)OC2CCN(C)CC2)c(C)c1C,2.3*,-126,-17,0.8,-12,22
CCOc1ccc(-c2cnc3n2CCC3)cc1,0.9,8,-18,1,-9,-2
CCCCOc1ccccc1-c1cc(C(=O)O)[nH]n1,1,0,-5,1.1,12,-12
O=S(=O)(c1ccc2ccccc2c1)N(CC(O)CN1CCOCC1)c1ccccc1 (stereo not drawn),0.8,20,-7,0.9,-2,11
COC(=O)c1cn(NC(=O)CCC2CCCC2)c(=O)c2ccccc12,1,5,-27,0.6,1,43
COc1cccc(-c2csc(N3CCN(C(=O)C4CCCCC4)CC3)n2)c1,0.4,58*,.,0.2,.,77*
CC1CCN(C(=O)c2ccc3c(c2NCCO)C(=O)c2ccccc2C3=O)CC1,0.8,24,-38,0.2,4,81*
Cc1ccc(S(=O)(=O)N2CCCN(S(=O)(=O)c3ccc(C)c(C)c3)CC2)cc1C,1.2,-18,-23,0.9,-12,8
O=C(COC(=O)C1(c2ccccc2F)CCCC1)N1CCOCC1,1.3,-29,-21,1,-5,5
c1coc(CN=C2NC(=NCc3ccco3)c3ccccc32)c1,0.6,40,-3,0.4,-6,55*
CCCCc1ccc(NC(=O)CSCc2cc(=O)[nH][nH]2)cc1,0.8,16,2,0.8,-1,23
COc1ccc(-n2c(Cc3cccn3C)nnc2SCC(=O)Nc2ccccc2OC)cc1,0.5,48,.,0.7,.,33
CCOC(=O)c1c(-c2ccc(OC)cc2)csc1NC(=O)CCN1C(=O)c2ccccc2C1=O,0.2,78*,17,0.4,-8,55*
COc1ccc(-n2cnc3cc(NS(=O)(=O)c4ccccc4)ccc32)cc1,.,.,19,.,-19,.
Cc1cc(C(=O)OCC(=O)Nc2cc(C(F)(F)F)ccc2N2CCOCC2)c(C)o1,0.4,63*,3,0.7,-14,32
NC(=S)n1[nH]c(-c2ccc([N+](=O)[O-])cc2)c(N=Nc2ccc(O)cc2)c1=O,0.2,76*,-12,1,4,-3
COc1ccccc1OCCNC(=O)c1cccs1,0.5,52*,-21,0.1,-7,92*
O=C(Nc1ccc(F)cc1)c1ccc(-n2ccnc2)nc1,0,96*,5,0,-5,100*
CN(CC(=O)NCCN1CCCCCC1)S(=O)(=O)c1cccc2nsnc12,1,3,-2,1,23,2
O=C(NCc1ccccc1Cl)C1CCN(C(=O)c2sccc2-n2cccc2)CC1,0.8,25,.,0.4,.,61*
COc1cccc(/C=N/n2c(SC)nnc2-c2ccccc2)c1O,0.5,54*,-2,0.7,2,26
COc1ccccc1C(=O)N1CCN(CCc2ccccc2)CC1,0.5,49,21,0.4,-6,61*
O=C(c1cccs1)N1CCc2ccccc21,1,-4,-18,0.9,-10,15
O=C(NCc1cccnc1)C1CC(c2ccc(F)cc2)=NO1 (stereo not drawn),0.8,17,-6,0.9,-11,10
SMILES,CYP2C9 activ,CYP2C9 inh,Plk1 PBD FP,CYP2C19 act,PLK1 inh,CYP2C19 inh
O=C1CCCCC1C(Nc1ccc(Br)cc1)c1ccccc1 (stereo not drawn),0.4,62*,20,0.5,-9,49
COc1c(Cl)cc(Cl)cc1C(=O)n1nc(C)cc1C,.,.,-6,.,-8,.
CCN(CC)S(=O)(=O)c1ccc(OC)c(NC(=O)CSc2ccccc2)c1,0.1,89*,2,0.5,-8,50
Cc1ccc(NC(=O)CSc2nc(-c3ccco3)cc(C(F)(F)F)n2)cc1C,.,.,6,.,-7,.
O=C(c1cc(-c2ccc(Cl)c(Cl)c2)on1)N1CCCCC1,1,-4,-2,1.1,-9,-9
CC(C)(C)NS(=O)(=O)c1ccc2nc(NC(=O)Cc3cccs3)sc2c1,0.1,88*,4,0.5,-16,50*
Cc1ccc(-n2nnnc2SCC(=O)c2cc(C)n(CC3CCCO3)c2C)cc1 (stereo not drawn),1.1,-13,.,0.6,.,42
COC(=O)c1nn(-c2ccc3c(c2)CCN3C(C)=O)cc1O,0.9,10,4,0.3,-19,68*
Cc1ccc(-c2nn3c(C)nnc3s2)cc1NC(=O)c1cccnc1,0.4,60*,-8,0.5,-10,50*
CC(=NCc1cccnc1)C1=C(O)c2ccccc2C1=O,0.7,26,13,0.6,-7,38
O=C(c1ccc(COc2ccccc2Cl)o1)N1CCN(c2ccccc2)CC1,0,97*,16,0.1,-19,92*
O=C(Nc1ccccc1N1CCN(C(=O)c2ccc(Cl)cc2)CC1)c1cc2ccccc2o1,0.1,92*,-2,0.2,-5,75*
CCCC1(C)Nc2ccccc2-c2nc3ccccc3n21 (stereo not drawn),0.4,59*,-15,0.4,-11,64*
O=C(COc1ccccc1)Nc1nccs1,.,.,21,.,-6,.
Cc1ccnc(NS(=O)(=O)c2ccc(NC(=O)C3CCCO3)cc2)n1 (stereo not drawn),1,1,-1,1,-17,0
COc1ccc(N/C(C)=C2/C(=O)C(=O)N(CCO)C2c2ccc([N+](=O)[O-])cc2)cc1 (stereo not drawn),1.1,-12,0,1,-6,-1
O=S(=O)(c1cccc(S(=O)(=O)N2CCOCC2)c1)N1CCCCC1,0.8,24,7,0.6,-2,41
COc1cc2c(cc1OC)-c1nnc(-c3ccco3)n1C1(CCCC1)C2,.,.,17,.,-7,.
COC(=O)c1ccccc1NC(=O)c1cc(-c2ccc(C)cc2)on1,1.3,-34,1,0.9,-11,8
COc1ccc(C(=O)/C=C/c2ccc(F)cc2)c(OC(=O)c2ccc([N+](=O)[O-])cc2)c1,0.9,12,-21,0.8,-16,23
Cc1cccc(C(=O)N/N=C/c2ccncc2)c1,0.6,39,-33,0.4,-11,64*
Cc1c(NC(=O)CSc2nnc3c4ccccc4n(CCc4ccccc4)c3n2)c(=O)n(-c2ccccc2)n1C,0.7,33,6,0.8,-9,23

# Source: PubChem BioAssay (several laboratories)
